In PubChem BioAssay AID1159580 (chemical genetic matrix, 2015):
The campaign covered roughly 5,500 compounds. About 2,000 (36%) were called active. Another 18% or so got no clear call; they are omitted. Some of the results follow. Unmarked numbers belong to inactive results. Rule as the data show it: active = normalized growth mostly below about 0.91 (no sharp cut-off); inconclusive = no clear call, values can overlap the other calls; inactive = mostly above about 0.92.

Experiment: chemical genetic growth profiling, strain panel (AID 1159580);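 also: tested at 20 µM; growth read once vehicle control cultures reached saturation at 30 °C; 1 = growth at the plate median or of vehicle wells; lower values mean less growth of the strain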
Conditions: S. cerevisiae deletion strains, growth OD

## CC12CCCCC1(Br)[N+](=O)N2[O-] (stereo unspecified)
Locus YAL021C, strain ccr4, hits give low values
  normalized growth: 0.951
Locus YAL026C, strain drs2, hits give low values
  normalized growth: 0.899 (active)
Locus YAL030W, strain snc1, hits give low values
  normalized growth: 0.997
Locus YBL061C, strain skt5, hits give low values
  normalized growth: 0.978
Locus YBR009C, strain hhf1, hits give low values
  normalized growth: 0.939
Locus YBR023C, strain chs3, hits give low values
  normalized growth: 0.976
Locus YBR171W, strain sec66, hits give low values
  normalized growth: 0.964
Locus YBR231C, strain swc5, hits give low values
  normalized growth: 0.992
Locus YBR279W, strain paf1, hits give low values
  normalized growth: 0.972
Locus YCL011C, strain gbp2, hits give low values
  normalized growth: 0.943
Locus YCL016C, strain dcc1, hits give low values
  normalized growth: 0.951
Locus YCL069W, strain vba3, hits give low values
  normalized growth: 0.986
Locus YCR088W, strain abp1, hits give low values
  normalized growth: 0.983
Locus YDL005C, strain med2, hits give low values
  normalized growth: 0.969
Locus YDL040C, strain nat1, hits give low values
  normalized growth: 0.991
Locus YDR001C, strain nth1, hits give low values
  normalized growth: 1.01
Locus YDR069C, strain doa4, hits give low values
  normalized growth: 0.91
Locus YDR137W, strain rgp1, hits give low values
  normalized growth: 0.857
Locus YDR159W, strain sac3, hits give low values
  normalized growth: 0.995
Locus YDR195W, strain ref2
  normalized growth: 1.01
Locus YDR297W, strain sur2, hits give low values
  normalized growth: 1
Locus YDR334W, strain swr1, hits give low values
  normalized growth: 0.984
Locus YDR335W, strain msn5, hits give low values
  normalized growth: 0.974
Locus YDR392W, strain spt3, hits give low values
  normalized growth: 0.948
Locus YEL003W, strain gim4, hits give low values
  normalized growth: 0.994
Locus YEL037C, strain rad23, hits give low values
  normalized growth: 0.998
Locus YEL061C, strain CIN8 (second series), hits give low values
  normalized growth: 0.993
Locus YER015W, strain faa2, hits give low values
  normalized growth: 0.993
Locus YER016W, strain bim1, hits give low values
  normalized growth: 0.999
Locus YER111C, strain swi4, hits give low values
  normalized growth: 0.967
Locus YER155C, strain BEM2 (second series), hits give low values
  normalized growth: 0.853 (active)
Locus YFR010W, strain ubp6, hits give low values
  normalized growth: 0.922
Locus YGL167C, strain pmr1, hits give low values
  normalized growth: 0.993
Locus YGL173C, strain kem1, hits give low values
  normalized growth: 0.953
Locus YGL227W, strain vid30, hits give low values
  normalized growth: 0.992
Locus YGL240W, strain doc1, hits give low values
  normalized growth: 0.992
Locus YGL253W, strain hxk2, hits give low values
  normalized growth: 0.989
Locus YHR013C, strain ard1, hits give low values
  normalized growth: 0.919
Locus YHR027C, strain rpn1, hits give low values
  normalized growth: 0.966
Locus YHR142W, strain chs7, hits give low values
  normalized growth: 0.942
Locus YJL092W, strain hpr5, hits give low values
  normalized growth: 0.989
Locus YJL095W, strain BCK1 (second series), hits give low values
  normalized growth: 0.993
Locus YJL115W, strain asf1, hits give low values
  normalized growth: 0.987
Locus YJL129C, strain trk1, hits give low values
  normalized growth: 0.997
Locus YJL154C, strain vps35, hits give low values
  normalized growth: 0.997
Locus YJL164C, strain tpk1, hits give low values
  normalized growth: 0.951
Locus YJL166W, strain qcr8, hits give low values
  normalized growth: 0.961
Locus YJL187C, strain SWE1, hits give low values
  normalized growth: 0.986
Locus YKL160W, strain elf1, hits give low values
  normalized growth: 0.944
Locus YKR026C, strain gcn3, hits give low values
  normalized growth: 0.985
Locus YKR091W, strain srl3, hits give low values
  normalized growth: 0.989
Locus YLL001W, strain dnm1, hits give low values
  normalized growth: 0.967
Locus YLL026W, hits give low values
  normalized growth: 0.991
Locus YLL041C, strain sdh2, hits give low values
  normalized growth: 0.999
Locus YLR027C, strain aat2, hits give low values
  normalized growth: 0.954
Locus YLR221C, strain rsa3, hits give low values
  normalized growth: 0.927
Locus YLR258W, strain gsy2, hits give low values
  normalized growth: 0.967
Locus YLR262C, strain YPT6 (second series), hits give low values
  normalized growth: 0.815 (active)
Locus YLR320W, strain mms22, hits give low values
  normalized growth: 0.954
Locus YLR342W, strain FKS1, hits give low values
  normalized growth: 0.946
Locus YLR357W, strain rsc2, hits give low values
  normalized growth: 0.914
Locus YLR370C, strain arc18, hits give low values
  normalized growth: 0.966
Locus YLR384C, strain iki3, hits give low values
  normalized growth: 0.984
Locus YML120C, strain ndi1, hits give low values
  normalized growth: 1
Locus YMR058W, strain fet3, hits give low values
  normalized growth: 0.951
Locus YMR125W, strain sto1, hits give low values
  normalized growth: 1.02
Locus YMR129W, hits give low values
  normalized growth: 0.98
Locus YMR205C, strain PFK2, hits give low values
  normalized growth: 0.995
Locus YMR231W, strain pep5, hits give low values
  normalized growth: 0.997
Locus YNL071W, strain lat1, hits give low values
  normalized growth: 0.946
Locus YNL209W, strain ssb2, hits give low values
  normalized growth: 0.963
Locus YNL248C, strain rpa49, hits give low values
  normalized growth: 0.954
Locus YNL322C, strain KRE1 (second series), hits give low values
  normalized growth: 0.979
Locus YNR049C, strain mso1, hits give low values
  normalized growth: 0.999
Locus YOR001W, strain rrp6, hits give low values
  normalized growth: 0.958
Locus YOR070C, strain gyp1, hits give low values
  normalized growth: 0.994
Locus YOR080W, strain dia2, hits give low values
  normalized growth: 1
Locus YOR083W, strain WHI5, hits give low values
  normalized growth: 0.895
Locus YOR106W, strain vam3, hits give low values
  normalized growth: 0.884
Locus YOR265W, strain rbl2, hits give low values
  normalized growth: 0.991
Locus YOR270C, strain vph1, hits give low values
  normalized growth: 0.81
Locus YOR290C, strain snf2, hits give low values
  normalized growth: 0.976
Locus YPL051W, strain arl3, hits give low values
  normalized growth: 0.936
Locus YPL078C, strain atp4, hits give low values
  normalized growth: 0.967
Locus YPL106C, strain sse1, hits give low values
  normalized growth: 0.941
Locus YPL240C, strain hsp82, hits give low values
  normalized growth: 0.978
